A word on the inhibition: it is the change of the read-out against control, counted positive when it falls.

In PubChem BioAssay AID651610 (Broad Institute, 2012) one finds inhibition data, which are given here for 45 compounds.

Screen size: about 360,000 compounds; about 3,900 (1.1%) were called active.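 The calls were made as follows: active = mean replicate inhibition score of at least 50 and every replicate individually at or above 50; inconclusive = only one of the two criteria met; inactive = mean below 50 and not all replicates reaching 50.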 This excerpt belongs to a sample that is enriched for actives.

This test can be described thus: blockers of JRFL envelope-mediated fusion – HeLa-JRFL effector, CEM21 target cells, luciferase, primary screen (AID 651610).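 Also: 0% = plate neutral controls and 100% = maraviroc near 300 nM.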 The settings on record: HeLa-JRFL Env/CEM21 cell fusion, active compounds read high; at 16.7 µM unless noted.
For the compound `COc1ccc(C(N)c2csc(NC(=O)Nc3cccc(C(F)(F)F)c3)n2)cc1` (stereo not given), the inhibition is 18.1% [at 12.3 µM] (inactive). With `Cc1cccc(-n2c(SCC(N)=O)nc3c(c2=O)C2(CCCCC2)Cc2ccccc2-3)c1`, the inhibition was 87% [at 12.3 µM] (active). In the case of `CC1CCN(C(=O)c2ccc3c(c2)NC(=O)CN3)CC1` it was 1.27% [at 12.3 µM] (inactive).

On to `CN(C)CC(=O)Nc1ccc2c(c1)[C@H]1C[C@H](CC(=O)NCc3ccccc3)O[C@@H](CO)[C@H]1O2`, for which the inhibition is -29.2% (inactive). On to `COc1ccc([N+](=O)[O-])cc1N(CC(O)CN(CC(C)C)CC(C)C)S(=O)(=O)c1ccc(C)cc1` (stereo not given), for which the inhibition was -12.9% [at 12.3 µM] (inactive).

Turning to `C[C@H]1CN([C@@H](C)CO)C(=O)c2cccc(NS(=O)(=O)c3ccc(Cl)cc3)c2O[C@H]1CN(C)S(=O)(=O)c1ccc(Cl)cc1`, the inhibition was -26.5% (inactive). As for `Cc1cc(C)c2cc(CN(Cc3nnnn3Cc3ccc(F)cc3)C3CCCC3)c(=O)[nH]c2c1`, the inhibition is 84.5% [at 12.3 µM] (active). As to `CO[C@H]1CN(C)C(=O)c2ccc(NS(C)(=O)=O)cc2OC[C@@H](C)N(C(=O)c2ccc3c(c2)OCO3)C[C@@H]1C`, the inhibition was 3.98% (inactive).

`COC(=O)C1=C(C)N(Cc2ccccc2C(F)(F)F)C(=NCc2ccc(C(F)(F)F)cc2)NC1c1ccc(F)cc1` (stereo not given): the inhibition was 5.73% [at 12.3 µM] (inactive). Then `O=C(CN1CCOCC1)Nc1ccc(NC(=O)CN2CCOCC2)c(Cl)c1`, with -13.8% [at 12.3 µM] (inactive). In the case of `CS(=O)(=O)N(CC(=O)NC1CCCC1)Cc1ccc(F)cc1` it was 12.4% [at 12.3 µM] (inactive); in that of `CC(C)OC(=O)c1sc2nc3c(cc2c1N)C(=O)CCC3`, -187% [at 12.3 µM] (inactive). Take `CC(=O)Nc1ccc(C(=O)/C=C/c2ccc[nH]2)cc1`: the inhibition is 3.48% [at 12.3 µM] (inactive). In the case of `CN1CCN(CCCCOc2ccccc2-c2ccccc2)CC1` it was 6.99% [at 12.3 µM] (inactive).

In the case of `CCc1ccc(CN(C)C(=O)CCc2nnc(-c3ccc(-c4ccccc4)cc3)o2)nc1`, the inhibition is 55.8% [at 12.3 µM] (active). As for `CN(Cc1ccc(F)cc1)C(=O)CN1C(=O)c2ccccc2S1(=O)=O`, the inhibition is -26% [at 12.3 µM] (inactive). Then `CCSc1nc(-c2ccc(OC)cc2)cc(-c2ccc(OC)cc2)c1C#N`, with 66% [at 12.3 µM] (active); and `CC(C)CC#Cc1cnc2c(c1)C(=O)N([C@@H](C)CO)C[C@H](C)[C@@H](CN(C)C(=O)c1cccc(F)c1)O2`, with -7.05% (inactive); and `C[C@H](CO)N1C[C@H](C)[C@@H](CN(C)S(=O)(=O)c2ccccc2F)Oc2ncc(C#Cc3ccccc3F)cc2C1=O`, with 17.5% (inactive). In the case of `O=C1[C@H]2[C@@H](c3ccc(F)cc3)N3C(=O)N(c4ccc(C(F)(F)F)cc4)C(=O)[C@@]3(Cc3ccccc3)[C@H]2C(=O)N1C1CCCCC1` it was 79% [at 12.3 µM] (active); in that of `COC(=O)[C@]12C[C@H](CC(=O)NCCC(C)C)C(=O)N(CCc3ccc(OC)c(OC)c3)C1=C[C@H](C(C)(C)C)O[C@@H]2C`, 14.5% [at 12.3 µM] (inactive).

Regarding `CCN1C[C@@H]2[C@@H]3C(=O)N(Cc4ccccc4)C(=O)[C@@H]3[C@](Cc3ccccc3)(C(=O)OC)N2C1=NC1CCCCC1`, the inhibition was 16.7% [at 12.3 µM] (inactive).

For the compound `CC(C)NC(=O)N(C)C[C@H]1Oc2ccc(NS(=O)(=O)c3cn(C)cn3)cc2CC(=O)N([C@@H](C)CO)C[C@H]1C`, the inhibition is -7.65% (inactive). In the case of `CN1CCN(C(=O)C[C@H]2C[C@@H]3c4cc(NC(=O)NC5CCCC5)ccc4O[C@@H]3[C@@H](CO)O2)CC1` it was -8.97% (inactive); in that of `COc1ccc(N2C(=O)C(CC(=O)Nc3ccccc3)N(Cc3ccc(OC)c(OC)c3)C2=O)cc1` (stereo not given), 56.7% [at 12.3 µM] (active). In the case of `Cc1nn(Cc2ccc(F)cc2)c(C)c1NC(=O)c1cccnc1Cl` it was 0.276% [at 12.3 µM] (inactive). Then `COc1cccc(/C=C2\SC(=S)N(CCCC(=O)N3CCOCC3)C2=O)c1`, with 2.26% [at 12.3 µM] (inactive); and `CNC[C@H]1Oc2cc(-c3ccc(OC)cc3)ccc2S(=O)(=O)N([C@H](C)CO)C[C@@H]1C`, with 1.64% (inactive).

`O=C(C[C@H]1CC[C@@H]2NC[C@H](O)COC[C@H]2O1)NCCN1CCCCC1`: the inhibition is 18.8% (inactive). In the case of `CC1(C)Cc2c(sc3nc(SCC(=O)NCc4ccccc4)n(-c4ccccc4)c(=O)c23)CS1` it was 138% [at 12.3 µM] (active); in that of `CCOC(=O)[C@]12CCC=C1N(Cc1ccco1)C(=O)[C@H](CC(=O)NCc1cccc(C(F)(F)F)c1)C2`, 18.4% [at 12.3 µM] (inactive); in that of `CCC(CC)COC(=O)C1=C(C)NC(=O)NC1c1ccc([N+](=O)[O-])cc1` (stereo not given), 29.9% [at 12.3 µM] (inactive). As for `COc1ccc(-c2nn(C)c(=O)c3ccccc23)cc1NC(=O)COc1ccccc1`, the inhibition is 79.8% [at 12.3 µM] (active). In the case of `COc1ccc(-c2cnc3c(c2)C(=O)N([C@@H](C)CO)C[C@H](C)[C@H](CN(C)C(=O)Cc2cccnc2)O3)cc1` it was -3.34% (inactive); in that of `CC(Oc1ccc(-c2ccccc2)c(F)c1)c1ccn(S(=O)(=O)c2cccc3ccccc23)n1` (stereo not given), 58.1% [at 12.3 µM] (active). In the case of `COc1ccc(N(CC(=O)Nc2ccc(C)cc2C)S(=O)(=O)c2ccccc2[N+](=O)[O-])c(OC)c1` it was 31.2% [at 12.3 µM] (inactive); in that of `Cc1occc1C(=O)Nc1cccc(S(=O)(=O)N2CCOCC2)c1`, -25.4% [at 12.3 µM] (inactive). For `C[C@H](CO)N1C[C@H](C)[C@@H](CN(C)C(=O)C2CC2)Oc2cc(C#CC3CC3)ccc2S1(=O)=O`, the inhibition is 18.8% (inactive).

`COc1ccc2c3c([nH]c2c1)[C@@H](CO)N(C(C)=O)CC31CN(C(=O)Nc2ccc(F)cc2)C1`: the inhibition was 31% (inactive). In the case of `Cn1c(=O)c2c(nc(NCc3ccccc3)n2CC(N)=O)n(C)c1=O` it was -8.78% [at 12.3 µM] (inactive); in that of `Cc1ccc(S(=O)(=O)N(C)CC(=O)N2CCc3ccccc32)cc1`, -5.79% [at 12.3 µM] (inactive); in that of `CC1CCN(C(=O)c2ncn3c2C(=O)N[C@@H](C)C3)CC1`, 131% [at 12.3 µM] (active). In the case of `O=C(COC(=O)Cn1cnc2ccccc2c1=O)NCc1ccccc1Cl` it was 0.405% [at 12.3 µM] (inactive); in that of `CCC(=O)Nc1ccc2c(c1)OC[C@H](C)N(Cc1ccccc1F)C[C@H](C)[C@@H](OC)CN(C)C2=O`, 27.1% (inactive); in that of `C[C@@H]1CN([C@H](C)CO)C(=O)c2cc(C3=CCCC3)cnc2O[C@@H]1CN(C)C(=O)Nc1ccc(F)cc1`, 4.49% (inactive).
